This is an account of results in ChEMBL document CHEMBL1961873, “Compounds: GSK PKIS; Assays: Nanosyn kinase panel” (2012).

Structures are written as SMILES.

For orientation: inhibition means the relative decrease from the control value, in per cent.

The target in assay [1] is Dual specificity protein kinase CLK3 (Homo sapiens) (UniProt P49761). The note with it: at 1 µM.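 Note: each value is the mean inhibition of CLK3.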
Assay [2] addresses Dual specificity tyrosine-phosphorylation-regulated kinase 1A (Homo sapiens) (UniProt Q13627). As to conditions: at 0.1 µM.
The target is the same in assay [3]. As to conditions: at 1 µM.
Assay [4] deals with Dual specificity tyrosine-phosphorylation-regulated kinase 1B (Homo sapiens) (UniProt Q9Y463). As to conditions: at 0.1 µM.
Assay [5] has the same target. The note with it: at 1 µM.
The target in assay [6] is T1, Dual specificity tyrosine-phosphorylation-regulated kinase 2 (Homo sapiens) (UniProt Q92630).
T1 sequence (whole entry): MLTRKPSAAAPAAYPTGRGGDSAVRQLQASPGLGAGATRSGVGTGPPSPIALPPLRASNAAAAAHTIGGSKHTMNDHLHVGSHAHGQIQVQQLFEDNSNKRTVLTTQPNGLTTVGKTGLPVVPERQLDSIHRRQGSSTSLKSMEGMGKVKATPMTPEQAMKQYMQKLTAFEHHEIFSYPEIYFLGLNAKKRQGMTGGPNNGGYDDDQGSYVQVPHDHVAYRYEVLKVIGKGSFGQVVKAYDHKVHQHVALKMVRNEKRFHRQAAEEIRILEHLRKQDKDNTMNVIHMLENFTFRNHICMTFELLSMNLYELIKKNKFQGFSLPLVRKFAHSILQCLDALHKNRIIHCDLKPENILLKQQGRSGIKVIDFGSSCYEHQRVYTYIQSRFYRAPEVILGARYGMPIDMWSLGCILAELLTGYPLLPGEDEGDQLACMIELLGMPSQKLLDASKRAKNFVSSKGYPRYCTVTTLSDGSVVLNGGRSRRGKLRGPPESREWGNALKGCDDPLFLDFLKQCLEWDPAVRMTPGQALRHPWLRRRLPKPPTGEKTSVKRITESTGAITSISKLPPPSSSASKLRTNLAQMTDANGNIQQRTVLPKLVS
As to conditions: at 0.1 µM.

For assay [7], the target named is T1, Dual specificity tyrosine-phosphorylation-regulated kinase 2 (Homo sapiens). As to conditions: at 1 µM.
Assay [8] addresses Glycogen synthase kinase-3 alpha (Homo sapiens) (UniProt P49840). As to conditions: at 0.1 µM.
Assay [9] has the same target. The note with it: at 1 µM.
Assay [10] addresses Glycogen synthase kinase-3 beta (Homo sapiens) (UniProt P49841). The note with it: at 0.1 µM.
For assay [11] the target is unchanged. The note with it: at 1 µM.
For assay [12], the target named is Homeodomain-interacting protein kinase 1 (Homo sapiens) (UniProt Q86Z02). As to conditions: at 0.1 µM.
For assay [13] the target is unchanged. The note with it: at 1 µM.
Assay [14] deals with T2, Homeodomain-interacting protein kinase 4 (Homo sapiens) (UniProt Q8NE63).
T2 sequence (whole entry): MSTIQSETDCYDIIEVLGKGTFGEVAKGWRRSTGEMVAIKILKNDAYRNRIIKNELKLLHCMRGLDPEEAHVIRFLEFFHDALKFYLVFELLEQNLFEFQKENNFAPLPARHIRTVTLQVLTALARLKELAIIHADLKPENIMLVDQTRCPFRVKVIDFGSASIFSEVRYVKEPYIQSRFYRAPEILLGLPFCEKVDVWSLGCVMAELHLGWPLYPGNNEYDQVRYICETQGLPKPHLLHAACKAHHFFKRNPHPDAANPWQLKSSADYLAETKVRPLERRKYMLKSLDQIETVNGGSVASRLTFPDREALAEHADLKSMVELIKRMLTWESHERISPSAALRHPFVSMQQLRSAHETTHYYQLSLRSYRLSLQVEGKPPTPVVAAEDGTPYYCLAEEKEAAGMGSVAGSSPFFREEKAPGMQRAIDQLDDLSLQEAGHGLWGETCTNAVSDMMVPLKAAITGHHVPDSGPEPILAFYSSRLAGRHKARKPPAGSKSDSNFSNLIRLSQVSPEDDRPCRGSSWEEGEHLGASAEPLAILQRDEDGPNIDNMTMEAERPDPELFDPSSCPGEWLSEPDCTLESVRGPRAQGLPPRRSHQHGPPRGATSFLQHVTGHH
The note with it: at 0.1 µM.

Assay [15] concerns the target T2, Homeodomain-interacting protein kinase 4 (Homo sapiens). The note with it: at 1 µM.
For assay [16], the target named is Mitogen-activated protein kinase 9 (Homo sapiens) (UniProt P45984). The note with it: at 0.1 µM.
The target is the same in assay [17]. As to conditions: at 1 µM.
The target in assay [18] is Mitogen-activated protein kinase 1 (Homo sapiens) (UniProt P28482). As to conditions: at 0.1 µM.
The target is the same in assay [19]. As to conditions: at 1 µM.
The target of assay [20] is Mitogen-activated protein kinase 3 (Homo sapiens) (UniProt P27361). As to conditions: at 0.1 µM.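 Note: each value is a mean inhibition figure.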
Mitogen-activated protein kinase 3 (Homo sapiens), sequence (P27361 whole entry): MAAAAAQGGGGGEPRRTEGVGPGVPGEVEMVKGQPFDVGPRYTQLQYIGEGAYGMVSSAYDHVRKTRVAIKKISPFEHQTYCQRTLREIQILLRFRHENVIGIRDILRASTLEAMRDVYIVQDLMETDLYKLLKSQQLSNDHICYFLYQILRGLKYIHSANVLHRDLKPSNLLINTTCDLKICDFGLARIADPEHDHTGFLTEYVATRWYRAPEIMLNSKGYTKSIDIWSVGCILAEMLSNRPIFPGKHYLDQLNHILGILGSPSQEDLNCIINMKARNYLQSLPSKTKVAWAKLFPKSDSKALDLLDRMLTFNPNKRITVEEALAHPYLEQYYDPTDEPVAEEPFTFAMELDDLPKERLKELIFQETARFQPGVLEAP

Homeodomain-interacting protein kinase 1 (Homo sapiens), sequence (Q86Z02 whole entry, looked up): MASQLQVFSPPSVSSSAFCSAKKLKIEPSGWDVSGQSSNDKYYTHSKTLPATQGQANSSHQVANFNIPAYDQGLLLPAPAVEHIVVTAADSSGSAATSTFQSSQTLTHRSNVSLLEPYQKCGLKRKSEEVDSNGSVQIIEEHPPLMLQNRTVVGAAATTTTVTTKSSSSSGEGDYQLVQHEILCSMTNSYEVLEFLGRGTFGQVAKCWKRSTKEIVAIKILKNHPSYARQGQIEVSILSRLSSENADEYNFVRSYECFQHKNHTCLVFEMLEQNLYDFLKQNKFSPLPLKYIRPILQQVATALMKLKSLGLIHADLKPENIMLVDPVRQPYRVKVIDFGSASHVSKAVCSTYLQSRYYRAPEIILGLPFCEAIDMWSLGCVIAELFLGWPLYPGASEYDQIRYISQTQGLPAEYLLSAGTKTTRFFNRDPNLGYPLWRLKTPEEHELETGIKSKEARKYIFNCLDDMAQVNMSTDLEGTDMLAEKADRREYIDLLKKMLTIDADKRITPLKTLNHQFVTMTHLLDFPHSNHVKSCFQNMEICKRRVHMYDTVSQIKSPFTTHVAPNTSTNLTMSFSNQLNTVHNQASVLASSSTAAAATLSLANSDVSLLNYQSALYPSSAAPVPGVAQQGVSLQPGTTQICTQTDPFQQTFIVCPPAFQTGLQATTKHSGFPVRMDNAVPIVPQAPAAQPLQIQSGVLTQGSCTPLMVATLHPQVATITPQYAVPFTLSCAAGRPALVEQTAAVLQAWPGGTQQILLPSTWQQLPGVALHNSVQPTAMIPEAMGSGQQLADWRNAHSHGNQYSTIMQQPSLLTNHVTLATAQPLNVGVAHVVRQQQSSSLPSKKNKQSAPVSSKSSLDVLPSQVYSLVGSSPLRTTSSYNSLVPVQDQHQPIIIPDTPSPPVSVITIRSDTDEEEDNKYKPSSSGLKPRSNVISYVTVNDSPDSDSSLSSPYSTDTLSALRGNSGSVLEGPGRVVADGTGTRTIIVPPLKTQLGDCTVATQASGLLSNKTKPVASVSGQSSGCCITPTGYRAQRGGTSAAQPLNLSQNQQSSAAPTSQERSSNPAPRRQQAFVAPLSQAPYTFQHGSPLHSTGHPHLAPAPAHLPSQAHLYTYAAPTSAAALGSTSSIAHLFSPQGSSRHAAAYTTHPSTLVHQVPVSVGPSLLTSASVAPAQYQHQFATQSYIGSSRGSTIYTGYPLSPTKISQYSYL
Dual specificity protein kinase CLK3 (Homo sapiens), sequence (P49761 whole entry, looked up): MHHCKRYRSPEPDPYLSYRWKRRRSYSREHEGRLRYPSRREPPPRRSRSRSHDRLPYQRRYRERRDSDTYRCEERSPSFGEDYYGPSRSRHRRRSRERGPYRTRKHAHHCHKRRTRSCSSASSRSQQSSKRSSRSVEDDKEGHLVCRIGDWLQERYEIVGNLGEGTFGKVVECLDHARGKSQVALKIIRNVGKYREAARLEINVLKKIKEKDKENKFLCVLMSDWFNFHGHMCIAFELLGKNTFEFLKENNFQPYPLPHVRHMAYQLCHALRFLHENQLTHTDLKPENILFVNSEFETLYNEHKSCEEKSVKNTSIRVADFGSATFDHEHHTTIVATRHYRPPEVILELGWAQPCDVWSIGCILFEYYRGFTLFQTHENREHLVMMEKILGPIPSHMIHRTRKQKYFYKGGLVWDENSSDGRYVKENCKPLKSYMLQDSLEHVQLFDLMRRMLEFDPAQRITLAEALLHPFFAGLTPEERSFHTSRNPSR
Glycogen synthase kinase-3 beta (Homo sapiens), sequence (P49841 whole entry, looked up): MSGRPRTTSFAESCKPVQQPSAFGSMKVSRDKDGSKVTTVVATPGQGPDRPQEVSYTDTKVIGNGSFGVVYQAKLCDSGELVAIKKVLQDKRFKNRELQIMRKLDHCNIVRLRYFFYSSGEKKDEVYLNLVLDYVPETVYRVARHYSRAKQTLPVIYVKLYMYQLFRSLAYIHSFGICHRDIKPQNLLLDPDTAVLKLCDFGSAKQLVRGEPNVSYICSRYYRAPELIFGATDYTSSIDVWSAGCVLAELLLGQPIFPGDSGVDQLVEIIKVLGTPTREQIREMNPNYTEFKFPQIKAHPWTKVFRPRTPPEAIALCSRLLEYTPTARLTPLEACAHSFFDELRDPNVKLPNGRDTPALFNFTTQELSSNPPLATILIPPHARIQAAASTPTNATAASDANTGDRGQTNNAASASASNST
Glycogen synthase kinase-3 alpha (Homo sapiens), sequence (P49840 2-483 limits assumed): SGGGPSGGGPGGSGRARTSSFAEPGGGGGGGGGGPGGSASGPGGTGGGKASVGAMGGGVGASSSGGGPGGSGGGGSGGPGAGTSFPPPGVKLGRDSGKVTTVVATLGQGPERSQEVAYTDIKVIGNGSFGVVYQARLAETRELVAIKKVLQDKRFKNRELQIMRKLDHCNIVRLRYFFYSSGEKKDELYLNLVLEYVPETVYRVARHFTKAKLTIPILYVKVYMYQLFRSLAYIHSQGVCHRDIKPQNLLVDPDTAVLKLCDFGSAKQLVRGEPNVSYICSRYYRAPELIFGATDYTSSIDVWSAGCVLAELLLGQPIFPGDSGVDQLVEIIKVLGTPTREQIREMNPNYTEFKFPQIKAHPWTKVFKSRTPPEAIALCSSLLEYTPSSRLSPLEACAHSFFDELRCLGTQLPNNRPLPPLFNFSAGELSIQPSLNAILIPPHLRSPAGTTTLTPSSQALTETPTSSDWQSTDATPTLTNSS
Mitogen-activated protein kinase 1 (Homo sapiens), sequence (P28482 whole entry): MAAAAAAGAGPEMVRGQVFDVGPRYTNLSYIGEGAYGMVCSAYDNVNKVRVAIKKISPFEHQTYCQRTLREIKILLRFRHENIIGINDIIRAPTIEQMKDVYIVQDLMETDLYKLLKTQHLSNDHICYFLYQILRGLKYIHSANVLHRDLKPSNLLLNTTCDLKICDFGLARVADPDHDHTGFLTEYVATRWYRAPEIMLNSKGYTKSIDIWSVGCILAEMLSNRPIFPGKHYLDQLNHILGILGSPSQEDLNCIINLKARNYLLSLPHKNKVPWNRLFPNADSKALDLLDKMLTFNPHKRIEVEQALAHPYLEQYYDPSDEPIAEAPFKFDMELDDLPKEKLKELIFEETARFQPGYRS
Mitogen-activated protein kinase 9 (Homo sapiens), sequence (P45984 whole entry, looked up): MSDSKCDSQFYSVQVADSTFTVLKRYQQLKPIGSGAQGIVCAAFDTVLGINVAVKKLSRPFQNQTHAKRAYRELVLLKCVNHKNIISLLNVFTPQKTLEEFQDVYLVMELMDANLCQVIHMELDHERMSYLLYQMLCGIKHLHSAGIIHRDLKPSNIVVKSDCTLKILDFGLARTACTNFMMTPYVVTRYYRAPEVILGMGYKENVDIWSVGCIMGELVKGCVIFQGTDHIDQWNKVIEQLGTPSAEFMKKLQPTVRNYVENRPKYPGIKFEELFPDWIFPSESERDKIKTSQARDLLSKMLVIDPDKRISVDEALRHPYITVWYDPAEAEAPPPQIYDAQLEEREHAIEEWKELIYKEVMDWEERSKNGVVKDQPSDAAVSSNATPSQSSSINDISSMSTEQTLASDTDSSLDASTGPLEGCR
Dual specificity tyrosine-phosphorylation-regulated kinase 1B (Homo sapiens), sequence (Q9Y463 whole entry, looked up): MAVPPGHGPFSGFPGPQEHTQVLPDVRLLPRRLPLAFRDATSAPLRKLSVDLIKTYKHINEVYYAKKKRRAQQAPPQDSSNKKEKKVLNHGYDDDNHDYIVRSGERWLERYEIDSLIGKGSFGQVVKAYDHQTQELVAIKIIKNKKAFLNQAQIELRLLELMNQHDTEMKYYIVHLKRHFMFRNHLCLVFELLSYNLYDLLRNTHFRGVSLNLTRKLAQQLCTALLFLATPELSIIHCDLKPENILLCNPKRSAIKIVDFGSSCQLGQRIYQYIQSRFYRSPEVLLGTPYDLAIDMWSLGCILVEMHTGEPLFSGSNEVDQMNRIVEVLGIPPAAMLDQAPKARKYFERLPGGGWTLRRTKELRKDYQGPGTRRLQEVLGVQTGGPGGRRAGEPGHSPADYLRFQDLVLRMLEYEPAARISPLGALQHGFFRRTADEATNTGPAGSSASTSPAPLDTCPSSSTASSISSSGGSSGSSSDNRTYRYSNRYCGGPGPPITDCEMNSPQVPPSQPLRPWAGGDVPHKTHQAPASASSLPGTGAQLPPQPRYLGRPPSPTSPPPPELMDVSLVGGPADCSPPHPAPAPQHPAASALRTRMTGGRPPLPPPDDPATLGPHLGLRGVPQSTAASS

As for `CN(C)C(=O)O[C@H]1CN[C@H](C#Cc2cc3ncnc(Nc4ccc(OCc5cccc(F)c5)c(Cl)c4)c3s2)C1`, the inhibition in assay [1] was determined as 1.86%; in assay [2], 1.54%; in assay [3] it was 3.38%; in [4], 0.21%; in [5] it was 0.78%; in assay [6], 2%. Moreover, the inhibition was 2.24% in assay [7]; 1.64% in assay [8]; 5.51% in [9]; 1.31% in assay [10]; 4.1% in [11]; -0.07% in [12]. Besides, the inhibition in assay [13] is 0.31%; in assay [14], 0.17%; in assay [15], 1.29%; in assay [16], 2.26%; in [17], 6.8%; in assay [18], -0.55%. The figures for the inhibition in assay [19] and in [20] were 2.89% and 1.44%, respectively.
As to `CCn1c(-c2nonc2N)nc2ccc(F)cc21`, the inhibition was 1.23% in assay [1]; 5.13% in [2]; 10.8% in assay [3]; -0.23% in assay [4]; 1.12% in [5]; 4.17% in assay [6]. For the same molecule, the inhibition worked out at 4.15% in [7]; 3.78% in assay [8]; 4.96% in assay [9]; 3% in assay [10]; 3.37% in assay [11]; 2.6% in assay [12]. In addition, the inhibition in assay [13] is 2.13%; in assay [14], 2.47%; in assay [15], 3.5%; in [16], 5.8%; in assay [17], 7.99%; in [18] it was 6.8%. Moreover, the inhibition is 8.85% in assay [19] and 6.33% in assay [20].
Regarding `CC(C)c1ccc2c(c1)NC(=O)/C2=N/Nc1ccc(S(N)(=O)=O)cc1`, the inhibition in assay [1] is -0.08%; in assay [2], 0.62%; in assay [3], 2.99%; in [4], 3.56%; in assay [5], 4.99%; in [6], 0.96%. Further, the inhibition was -0.44% in assay [7]; 4.22% in assay [8]; 16.5% in assay [9]; 4.19% in assay [10]; 16.8% in assay [11]; -1.88% in [12]. Also, the inhibition in assay [13] was 4.72%; in assay [14] it was 0.27%; in [15], 1.57%; in assay [16] it was 0.14%; in [17], 0.34%; in assay [18], 2.02%. Besides, the values for the inhibition in assay [19] and in assay [20] were 0.4% and 1.56%, respectively.
For the molecule `Nc1nccc(-c2c(-c3ccc(F)cc3)nn3cc(C(F)(F)F)ccc23)n1`, the inhibition in assay [1] was 0.23%; in assay [2] it was 0.54%; in [3], 16.4%; in assay [4] it was -1.44%; in assay [5], 0.98%; in assay [6], 0.12%. The inhibition in assay [7] was -1.97%; in [8], -1.1%; in assay [9] it was -0.65%; in assay [10], -1.01%; in [11], -1.01%; in assay [12], -6.6%. In addition, the inhibition was -1.23% in [13]; -0.17% in assay [14]; 0.63% in assay [15]; 2.4% in assay [16]; 4.47% in assay [17]; -0.05% in assay [18]. The inhibition in assay [19] is 0.2%; in assay [20] it was 3.72%.
Turning to `CC(C)c1ccc(Nc2nccc(-c3cnn4ncccc34)n2)cc1`, the inhibition in assay [1] amounted to 14%; in assay [2], 40.6%; in assay [3], 81.2%; in assay [4], 43.4%; in [5] it was 82.1%; in [6], 2.73%. The inhibition is 14% in [7]; 35.6% in [8]; 76% in assay [9]; 31.3% in [10]; 75.4% in [11]; 57.9% in [12]. Besides, the inhibition came out at 87.8% in assay [13]; 11.2% in [14]; 50.6% in assay [15]; 5.25% in [16]; 27% in assay [17]; 3.14% in [18]. The inhibition turned out to be 9.29% in assay [19] and 0.92% in assay [20].
With `CN1CCN(C(=O)c2ccc(NC(=O)Nc3ccc(N(C)c4ccnc(Nc5ccc(CS(C)(=O)=O)cc5)n4)cc3)cc2)CC1`, the inhibition was -0.46% in assay [1]; -0.03% in assay [2]; -2.1% in assay [3]; 0.37% in assay [4]; -2.01% in assay [5]; 2.14% in assay [6]. Besides, the inhibition is 4.06% in assay [7]; 2.9% in assay [8]; 4.98% in [9]; 1.98% in assay [10]; 4.51% in [11]; -3.22% in [12]. The inhibition in [13] turned out to be 5.55%; in [14], 0.53%; in [15], 9.14%; in [16] it was 0.8%; in assay [17], 12.4%; in [18] it was 1.77%. For the same molecule, the inhibition in assay [19] was determined as 11.2%; in [20] it was 2.64%.
On to `O=C1Nc2ccc(-c3cccnc3)cc2C1=Cc1cc(Br)c(O)c(Br)c1`, for which the inhibition in assay [1] is 38.6%; in assay [2] it was 21.7%; in [3], 63.5%; in [4], 9%; in assay [5] it was 46.7%; in [6], 3.53%. The inhibition came to 15.5% in assay [7]; 4.28% in assay [8]; 26.1% in [9]; 3.87% in assay [10]; 21.4% in assay [11]; 2.42% in assay [12]. For the same molecule, the inhibition in [13] was 22.4%; in assay [14], 2.35%; in assay [15], 13.8%; in assay [16] it was 1.52%; in [17], 3.04%; in [18], 6.12%. The inhibition in assay [19] stood at 3.37%; in assay [20] it was 4.06%.
